Out of some 290,000 compounds screened, about 27,000 (9.3%) were called active. Only a selection was taken, and actives are over-represented in it overall. Unmarked numbers belong to inactive results. No stated cut-off is given here; in the data, active means inhibition mostly above about 28% (no sharp cut-off); inactive means mostly below about 43%.
assay: A qHTS for Small Molecule Inhibitors of Shiga Toxin; settings: Vero cells, Shiga toxin protein synthesis inhibition reporter; at 38.7 µM, stronger effect = higher value; further: 0% is about no effect

Row | Structure (SMILES) | inhibition
1 | COc1ccc(NC(=O)c2ccco2)cc1NC(=O)c1ccc(C#N)cc1F | -2.14%
2 | COc1ccc(CNC(=O)CN(C(=O)c2csnn2)c2cnc3ccccc3c2)cc1 | -8.3%
3 | CCNc1c(NS(=O)(=O)c2ccc(C3CCCCC3)cc2)c(=O)oc2ccccc12 | -11.4%
4 | CC(C)c1ccc2oc(=O)cc(CN3CCN(Cc4ccccc4)CC3)c2c1 | -3.05%
5 | CCOC(=O)c1ccc(NC(=O)CCn2c(=O)oc3ccccc32)cc1 | -8.48%
6 | Cc1cc(C)c2nc(N3CCC(C(=O)NCCN4CCOCC4)CC3)sc2c1 | 17.8%
7 | O=C(O)c1cc([N+](=O)[O-])c(Nc2cccc3ccccc23)c([N+](=O)[O-])c1 | 1.25%
8 | Cc1nnc(SCc2nc3ccccc3nc2C)s1 | -8.09%
9 | O=C(NCCOc1cccnc1)c1ccc(OC2CCN(Cc3ccccn3)CC2)cc1 | -23.8%
10 | O=C1Nc2ccccc2C12Nc1ccccc1S2 (configuration not stated) | 103% (active)
11 | COc1ccc(Cc2nnc(SC)[nH]c2=O)cc1 | -10.4%
12 | O=C(Nc1ccc2c(c1)OCCO2)C1CCCN(c2ncccn2)C1 (configuration not stated) | 66.6% (active)
13 | O=C(N/N=C/c1cccc(O)c1)c1cc2c(ccc3ccccc32)o1 | 6%
14 | CC(C)c1ccc(NC(=O)Cn2ncc3ccccc32)cc1 | 74.2% (active)
15 | O=C(CSC1=Nc2ccccc2C2=NC(CC(=O)NCc3ccco3)C(=O)N12)NCc1ccco1 (configuration not stated) | -3.74%
16 | Cc1csc(NC(=O)Nc2ccccc2[N+](=O)[O-])n1 | 67.7% (active)
17 | O=C(CCN1CCCO1)N1CCCC(N2CCN(c3cccc(C(F)(F)F)c3)CC2)C1 (configuration not stated) | 3.43%
18 | O=C(CC(n1cncn1)C(Cl)(Cl)Cl)c1ccc([N+](=O)[O-])cc1 (configuration not stated) | -7.92%
19 | COc1ccc(CNC(=O)c2ccc3oc(C(C)C)nc3c2)cc1 | 51.4% (active)
20 | CC(=O)NN1C(=O)c2ccccc2NC1c1ccccc1 (configuration not stated) | 4.01%
21 | O=C(c1ccccc1)c1ccc(C(=O)N2CCN(c3ccccc3)CC2)cc1 | 30.8%
22 | CC(=O)c1nn(-c2cccc(C(F)(F)F)c2)c(=O)[nH]c1=O | 21.6%
23 | Cc1cccc(NC(=O)c2sc3nc(N4CCOCC4)c4c(c3c2N)CCCC4)c1 | 30.8%
24 | CN(c1ccccc1)S(=O)(=O)c1ccc2[nH]c(=O)[nH]c2c1 | 21.5%
25 | Cc1nonc1NC(=O)c1ccccc1Br | 30.3%

Row | Structure (SMILES) | inhibition
26 | O=C(COC(=O)c1c2c(nc3ccccc13)CCCC2)c1ccc(Br)s1 | 91.1% (active)
27 | O=C(Oc1ccc(F)cc1)N1CCOCC1 | -2.55%
28 | CCOC(=O)c1c(NC(=O)C2CCN(S(=O)(=O)c3ccc(Cl)cc3)CC2)sc2c1CCCC2 | 45.1% (active)
29 | CCOC(=O)c1ccc(NC(=O)c2cccnc2)cc1 | 53.7% (active)
30 | Cc1ccc(N2C(=O)C3CC3C2=O)cc1 (configuration not stated) | 25.6%
31 | Cc1cc2nc(SCCN3CCOCC3)[nH]c2cc1C | 59.3% (active)
32 | CCOc1ccc(NC(=O)CC(Cc2ccc(Cl)cc2)C(=O)O)cc1 (configuration not stated) | -2.62%
33 | O=C1CCC([N+](=O)[O-])C(c2ccccc2Br)N1 (configuration not stated) | 4.29%
34 | FC(F)(F)c1nnc2sc(-c3ccco3)nn12 | 7.08%
35 | COc1ccc(NC(=O)c2ccc(OC)cc2)cc1 | 105% (active)
36 | COc1ccc(/C=C(\NC(=O)c2ccccc2)C(=O)NCCN2CCOCC2)cc1OC | 1.37%
37 | Cc1cccc(/C=N/NC(=O)CNc2cccc3ccccc23)n1 | 70.6% (active)
38 | CC(=O)c1cccc(NC(=O)c2ccncc2)c1 | -0.119%
39 | Cc1ccc(C(C)C)cc1OCC(=O)Nc1ccccc1N1CCCC1 | 38.7%
40 | O=C(NCc1cccc(CNC(=O)Nc2cccc(O)c2)c1)Nc1cccc(O)c1 | 17.1%
41 | CCNS(=O)(=O)c1ccc(CCC(=O)N2CCN(c3ccc(OC)cc3)CC2)cc1 | 13.1%
42 | Oc1ccc(/C=N/Nc2ccc(C(F)(F)F)cn2)cc1O | 108% (active)
43 | CO/N=C(\N)c1ccc([N+](=O)[O-])cc1 | -2.22%
44 | CCOc1ccccc1-c1nc(CN2CCC(C(=O)N3CCOCC3)CC2)c(C)o1 | -7.77%
45 | COc1ccc2[nH]c(C(=O)N3CCN(C)CC3)c(C)c2c1 | -9.68%
46 | COc1ccc([N+](=O)[O-])cc1NC(=O)CCc1ccccc1 | 17%
47 | O=C(c1cnc(Cl)c(Cl)c1)N1CCN(S(=O)(=O)c2ccc(F)cc2)CC1 | 1.5%
48 | O=C(Nc1ccccc1N1CCCC1)c1ccc2ccccc2c1 | 58.1%
49 | O=C1NN(c2ccccc2)C(=O)/C1=C/c1ccc(-c2cccc(C(=O)O)c2)o1 | 18.2%
50 | CSCCC(NC(=O)c1ccc(Cl)cc1Cl)C(=O)NNC(=O)c1csc(N2CCOCC2)n1 (configuration not stated) | 23.2%

Row | Structure (SMILES) | inhibition
51 | COc1ccc(C(=O)NC2CC(C)(C)NC(C)(C)C2)cc1OC | 2.67%
52 | O=C(Nc1nnc(C2=COCCO2)o1)c1ccc([N+](=O)[O-])s1 | -3.51%
53 | COc1ccc(Nc2ncnc3sc(C)cc23)cc1 | 56.1% (active)
54 | O=C(NCc1ccco1)C(=O)c1cn(CC(=O)N2CCCCCC2)c2ccccc12 | 27.2%
55 | Cc1ccccc1CSc1nnc(-c2cccnc2)n1N | 47.7% (active)
56 | O=C(Nc1ccc2c(c1)OCCO2)c1ccoc1 | 65.2% (active)
57 | Cc1ccc(OCC(=O)Nc2ccc(-c3nc4ncccc4o3)cc2)cc1 | 2.45%
58 | COc1ccc(C2=NS(=O)(=O)N(C)C(C(=O)NC(C)c3ccccc3)=C2)cc1 (configuration not stated) | 10.4%
59 | Cc1cc(C)cc(N(CC(=O)N2CC=C(c3ccccc3)CC2)S(=O)(=O)c2c(C)noc2C)c1 | -8.45%
60 | CCn1c2ccccc2c2cc(NC(=O)C/C(C)=N/NC(=O)c3ccccc3N)ccc21 | 131% (active)
61 | CC(C)OCCCNC(=O)CNC(=O)c1cccs1 | -2.7%
62 | Cc1ccc(S(=O)(=O)NCC(=O)Nc2ccc3c(c2)OCCO3)cc1 | -18.4%
63 | Cc1nc2ccc(NC(=O)C(F)(F)F)cc2o1 | -11.6%
64 | Cc1cccc(-n2c(C)cc(/C=N\NC(=O)c3cccs3)c2C)c1 | 85.9% (active)
65 | COCc1c(C(=O)N/N=C/C2CC=CCC2)nnn1-c1nonc1N (configuration not stated) | -2.4%
66 | CN(C)Cc1c(C(=O)N/N=C/c2ccccc2OCc2ccc(F)cc2)nnn1-c1nonc1N | -7.12%
67 | Cc1ccc(N2NC(=O)/C(=C/C=C/c3ccco3)C2=O)cc1C | 20.9%
68 | C(=N\Nc1ccc2ccccc2n1)/c1ccc2c(c1)OCO2 | 4.21%
69 | O=c1[nH]cnc(O)c1C(c1ccc(F)cc1)c1c(O)nc[nH]c1=O | 8.92%
70 | COc1ccc(NC(=O)CN2C(=O)CSc3ccc(S(=O)(=O)N4CCC(C)CC4)cc32)cc1 | 1.63%
71 | CCOc1ccc(N(CC(=O)NCCc2ccc(F)cc2)S(=O)(=O)c2ccccc2)cc1 | 10.2%
72 | O=S(=O)(c1ccc(F)cc1)N1CCN=C1SCc1cccc(F)c1 | -6%
73 | O=C(Nc1nc2ccc([N+](=O)[O-])cc2s1)c1ccc(S(=O)(=O)N2CCCc3ccccc32)cc1 | -9.77%
74 | O=C(NCc1ccc(F)cc1)C1CCN(C(=O)Nc2ccc(F)cc2)CC1 | -9.53%
75 | CCC1OC(c2ccc([N+](=O)[O-])cc2)=Nc2ccccc21 (configuration not stated) | 6.08%

Row | Structure (SMILES) | inhibition
76 | Cc1nn(CC(=O)NCCc2ccccc2)c(=O)c2cc3occc3n12 | -3%
77 | CCOC(=O)C1CCN(c2ccc(C(=O)O)cc2[N+](=O)[O-])CC1 | -7.98%
78 | CCCOc1ccc(Cn2ccnc2)cc1[N+](=O)[O-] | -8.54%
79 | CCN1CCN(c2sc(S(C)(=O)=O)nc2S(=O)(=O)c2ccc(Cl)cc2)CC1 | -2.05%
80 | Cc1ccc(S(=O)(=O)c2ccc(Oc3ccccc3)cc2)cc1 | -11.7%
81 | O=C(Oc1cccnc1)c1cc2ccccc2oc1=O | 1.26%
82 | COc1ccc(C2CC(c3ccc([N+](=O)[O-])cc3)=NN2C(C)=O)cc1 (configuration not stated) | 37.4% (active)
83 | Cc1ccc(C)c(N2CCN(C(=O)CCCCCn3c(=S)[nH]c4ccc(N5CCOCC5)cc4c3=O)CC2)c1 | 1.81%
84 | O=C(Nc1ccc(S(=O)(=O)Nc2ccccn2)cc1)c1ccccc1 | -16.3%
85 | CC(NC(=O)c1ccccc1C(=O)O)c1ccc(-n2ccnc2)cc1 (configuration not stated) | 14.3%
86 | Cc1cccc(NC(=O)c2nc(S(=O)(=O)Cc3ccccc3)ncc2Cl)c1 | 34.1% (active)
87 | O=C(Nc1ccc(Cl)cn1)c1ccc2c(c1)OCCO2 | 32.4%
88 | COc1cccc(-n2c(N)cc(=O)nc2SCC(=O)Nc2cc(C)on2)c1 | 13.4%
89 | COc1cccc(N(C(=O)CNC(=O)c2ccco2)C(C(=O)NC2CCCCC2)c2cccnc2)c1 (configuration not stated) | -9.43%
90 | CCOc1ccc(C(=O)CCN2CCOCC2)cc1 | -2.09%
91 | COc1ccc(CCNC(=O)c2ccccc2-c2ccccc2C(=O)O)cc1OC | -1.45%
92 | CCCN1C2CCCC1CC(NC(=O)c1cccc(OC)c1)C2 (configuration not stated) | 12.9%
93 | COc1ccccc1NC(=O)c1ccc2nc(N3C(=O)CCC3=O)sc2c1 | 36%
94 | NC(=O)COc1ccccc1C(=O)NC12CC3CC(CC(C3)C1)C2 | -4.22%
95 | CCOc1ccccc1NC(=O)Cn1ncc2ccc([N+](=O)[O-])cc21 | -3.64%
96 | Cc1ccccc1C(=O)Nc1ccccc1NC(=O)c1ccccc1C | -1.64%
97 | CCn1c(SCC(=O)Nc2ccc(S(=O)(=O)Nc3onc(C)c3C)cc2)nnc1-c1ccccc1 | -13.6%

Source: PubChem BioAssay AID2315 (National Center for Advancing Translational Sciences (NCATS), 2010)
